Compound activity from PubChem BioAssay.
POLK inh: blocks human DNA polymerase kappa activity. Q9UBT6. purified Pol kappa, fluorescent DNA synthesis assay, 10 min. Potency, µM (top dose mostly 107 µM), usual class: inhibitors. actives 0.53% (n = 400,000). AID 588579
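Inhibition of 10 nM Pol kappa is measured by a fluorescent read-out at 0 and 10 min following addition of 50 nM substrate (final), with a 15-min room-temperature compound preincubation.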
POLH inh: blocks human DNA polymerase eta activity; Q9Y253; recombinant Pol eta, fluorescent DNA replication assay; Potency, µM (doses to about 114 µM), usual class: inhibitors; actives 1.2% (n = 390,000); AID 588591
Target sequence (Q9Y253 whole entry, looked up): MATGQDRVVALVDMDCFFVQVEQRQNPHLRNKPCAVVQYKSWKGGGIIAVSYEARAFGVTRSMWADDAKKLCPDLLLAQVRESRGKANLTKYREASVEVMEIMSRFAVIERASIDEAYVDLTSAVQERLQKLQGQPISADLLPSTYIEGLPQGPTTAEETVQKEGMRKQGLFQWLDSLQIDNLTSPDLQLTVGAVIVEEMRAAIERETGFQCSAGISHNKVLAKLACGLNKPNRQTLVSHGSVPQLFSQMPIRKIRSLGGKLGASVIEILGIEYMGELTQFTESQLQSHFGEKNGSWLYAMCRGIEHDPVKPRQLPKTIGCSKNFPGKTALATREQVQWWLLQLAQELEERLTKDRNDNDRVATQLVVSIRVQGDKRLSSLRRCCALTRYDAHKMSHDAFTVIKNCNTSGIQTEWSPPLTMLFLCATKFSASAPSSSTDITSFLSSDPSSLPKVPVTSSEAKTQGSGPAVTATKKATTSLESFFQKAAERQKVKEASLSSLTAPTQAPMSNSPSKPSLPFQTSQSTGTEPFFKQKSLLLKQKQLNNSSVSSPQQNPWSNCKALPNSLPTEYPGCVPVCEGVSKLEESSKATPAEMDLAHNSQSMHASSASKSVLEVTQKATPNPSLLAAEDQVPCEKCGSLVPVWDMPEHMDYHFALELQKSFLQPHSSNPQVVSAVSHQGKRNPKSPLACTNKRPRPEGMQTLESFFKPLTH
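Pol eta (10 nM) was preincubated with compounds for 15 min at room temperature, after which fluorescent replication substrate (50 nM final) was added to start the reaction. Fluorescence was read kinetically at 0 and 10 min.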
Pol iota inh: inhibitors of human DNA polymerase iota; Pol iota fluorescent replication assay, 10 min; Potency, µM (series often up to 115 µM), actives largely listed as inhibitors; actives 1% (n = 390,000); AID 588590
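Fluorescent replication assay read twice, at 0 min and 10 min after adding 50 nM (final) substrate. Enzyme (10 nM) and compounds were first incubated 15 min at room temperature; enzyme-free buffer wells were negative controls.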
Pol beta inh: DNA polymerase beta (human) inhibition; P06746; Potency, µM (doses to about 114 µM), usual class: inhibitors; actives 1.3% (n = 340,000); Pol beta primer extension/strand displacement, fluorescence kinetic
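Reaction started by 50 nM substrate onto compound-treated Pol beta (10 nM, 15 min preincubation, room temperature); plates read at 0 min and 10 min. Normalized concentration-effect data fitted by four-parameter Hill equation.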
WRN inhibitor: inhibitors of human WRN helicase; actives 0.46% (n = 360,000); Q14191; WRN helicase unwinding, fluorescent forked duplex, kinetic; Potency, µM (highest dose often 114 µM), usual class: inhibitors; note: nearly all actives have a fitted effect of over 55% in size
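Screening of the MLSMR collection measured strand separation of a quenched forked DNA duplex (100 nM) by 20 nM WRN with 2 mM ATP, all final. Compounds were preincubated with enzyme 15 min at room temperature.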
PI5P4Ka inh: PI5P4K alpha (human) kinase inhibition; AID 652105; actives 1.2% (n = 330,000); P48426; max response, %; PI5P4Kalpha enzyme, ADP-Glo luminescence, 60 min; active compounds read low; active = max response of -50% or lower; inconclusive = between -30% and -50%; inactive = -30% or higher; note: value at the top dose of about 77 µM
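Single end-point luminescence (ADP-Glo) quantified ADP from PI5P4Kalpha turnover; ATP 5 microM final, 1 h at RT, 0.1% CHAPS and 0.28 mM EGTA in HEPES pH 7.4.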
Each line names hits and unclear results; the compound was inactive in the other large screens. The list is not random: actives were taken first. Their share in the collection is about 2.8%. Unless noted, calls come from the whole dose curve; as a rule, active = well fitted curve in the direction sought with a large enough effect; inconclusive = small, poorly fitted or top-dose-only effect, or another doubt; inactive = no such curve, though single readings can be large; an effect the other way counts as inactive or inconclusive.

COc1cccc2cc(/C(C)=N/Nc3nc(-c4cc(C)ccc4C)cs3)c(=O)oc12	POLH inh 50.1µM, Pol beta inh 39.8µM, WRN inhibitor inconclusive (no result: PI5P4Ka inh)
N#CCC(N)=C(C#N)C#N	PI5P4Ka inh -75.5
C#CCOCCOCCOCCNc1nc(N2CCN(C(=O)CCCCCCCCCCNC(=O)[C@H]([C@@H](C)CC)n3cc(CCCCCN)nn3)CC2)nc(N2CCN(C(=O)CCCCCCCCCCNC(=O)[C@@H]([C@H](C)O)n3cc(C)nn3)CC2)n1	POLK inh inconclusive, POLH inh inconclusive, Pol iota inh inconclusive, WRN inhibitor 56µM, PI5P4Ka inh inconclusive (no result: Pol beta inh)
CN(C)c1ccc(Cc2cc3c(O)ccc(O)c3cc(Cc3ccc(N(C)C)cc3)c2=O)cc1	POLK inh 7.9µM, POLH inh 2.2µM, Pol iota inh 3.2µM, WRN inhibitor 13µM, PI5P4Ka inh -84 (no result: Pol beta inh)
NC(=S)NNc1cccc2cccnc12	Pol iota inh 11µM, WRN inhibitor inconclusive
Cc1c(Cl)cccc1NC(=O)c1ccc2c(c1)nnn2C1CCCC1	none (no result: WRN inhibitor, PI5P4Ka inh)
COc1cc(/C=C2/SC(=S)N(Cc3ccccc3)C2=O)ccc1O	POLK inh inconclusive, POLH inh inconclusive, Pol iota inh 40µM, Pol beta inh 10µM, WRN inhibitor 8.9µM
C#CCOCCOCCOCCNc1nc(N2CCN(C(=O)CCCCCCCCCCNC(=O)[C@@H](CCC(=O)O)n3cc(CCCCCN)nn3)CC2)nc(N2CCN(C(=O)CCCCCCCCCCNC(=O)[C@@H](CCC(=O)O)n3cc(CCCCCN)nn3)CC2)n1	none (no result: Pol beta inh)
COc1ccc(-c2nc3ccccc3s2)cc1NC(=O)c1ccccc1OC	none (no result: WRN inhibitor, PI5P4Ka inh)
COc1ccccc1NCC(=O)c1ccc(C)c(C)c1	none
S=c1[nH]c2ccc(Cl)cc2[nH]1	Pol beta inh inconclusive, PI5P4Ka inh inconclusive
Cc1ccc(C(=O)NCC(=O)OCC(=O)c2c(N)n(C)c(=O)n(C)c2=O)s1	POLH inh inconclusive, Pol iota inh inconclusive, Pol beta inh 35.5µM, PI5P4Ka inh inconclusive
O=c1[nH]n2c(=O)c3c([nH]c2c1N=Nc1cccc(Cl)c1)CCC3	POLK inh 89µM, POLH inh 20µM, Pol iota inh 20µM, Pol beta inh 8.9µM, WRN inhibitor inconclusive, PI5P4Ka inh -58
COC(=O)c1ccccc1NC(=O)COc1ccccc1[N+](=O)[O-]	none
COc1ccccc1CNC(=O)c1ccccc1C(=O)NC(CC(C)C)C(=O)NCc1ccccc1OC (centres undefined)	Pol iota inh 71µM
CCOC(=O)SC1=N/C(=C\c2ccc(N(C)C)cc2)C(=O)S1	none (no result: PI5P4Ka inh)
O=S(=O)(c1ccccc1)N1CCC(c2ccncc2)CC1	none (no result: WRN inhibitor, PI5P4Ka inh)
Cc1ccc2c(c1)c1ccc3c(c1n2C)C(=O)C=CC3=O	Pol iota inh inconclusive, PI5P4Ka inh -74
O=c1c2sc3ccccc3c2n(Cc2cccc(C(F)(F)F)c2)c(=O)n1Cc1ccc(F)cc1	none (no result: WRN inhibitor, PI5P4Ka inh)
COCCNC(=O)C(C)OC(=O)C1=Cc2ccccc2OC1 (centres undefined)	none
Cc1ccccc1Cn1c(CN2CCC(C(=O)NCCN(C)C)CC2)cc2ccccc21	none (no result: WRN inhibitor, PI5P4Ka inh)
CCCCCCCCN1[C@@H](CC(=O)O)c2ccc(/C=C/C(=O)O)cc2S1(=O)=O	POLK inh inconclusive (no result: POLH inh, Pol beta inh, WRN inhibitor, PI5P4Ka inh)
CC1CCN(C2=C(NS(=O)(=O)c3ccc(Br)cc3)C(=O)c3ccccc3C2=O)CC1	Pol iota inh 7.08µM
N#Cc1ccc(-c2cccnc2)nc1SCC(=O)Nc1sc2c(c1C#N)CCC2	POLK inh 79µM, POLH inh 79µM, Pol iota inh 14µM, Pol beta inh inconclusive (no result: PI5P4Ka inh)
FC(F)(F)c1ccc(Cl)c(Nc2nnc(-c3ccncc3)s2)c1	none (no result: POLK inh, POLH inh, Pol iota inh, Pol beta inh)
COC(=O)CCCC1=CC2=CC(=O)C(C)(OC(=O)c3cccs3)C(=O)C2=CN1Cc1ccco1 (centres undefined)	POLK inh inconclusive, POLH inh inconclusive, Pol iota inh inconclusive, Pol beta inh 50µM, PI5P4Ka inh inconclusive
COc1ccc(OC)c(NC(=O)CSc2nccn2-c2cc(C)cc(C)c2)c1	none (no result: WRN inhibitor, PI5P4Ka inh)
O=C(O)c1cccc(N2C(=O)C3C4C=CC(C4=C(c4ccccc4)c4ccccc4)C3C2=O)c1 (centres undefined)	Pol beta inh 50µM
O=[N+]([O-])c1ccc(O/N=[N+](\[O-])N2CCCC2)c([N+](=O)[O-])c1	Pol iota inh inconclusive (no result: POLH inh, Pol beta inh, WRN inhibitor, PI5P4Ka inh)
CCOC(=O)NC1(NC2CCCCC2)Oc2ccccc2O1	POLK inh 79.4µM, Pol iota inh 70.8µM, Pol beta inh 25.1µM (no result: PI5P4Ka inh)
Cc1ccc(Cn2cc(S(=O)(=O)c3cccc(C)c3)c(=O)c3cc(F)c(N4CCOCC4)cc32)cc1	none (no result: WRN inhibitor, PI5P4Ka inh)
CC(C)C(Sc1nc(-c2ccccc2)cc(-c2ccccc2)c1C#N)C(=O)O (centres undefined)	POLH inh inconclusive, Pol beta inh inconclusive
CCCn1c(SCc2nc(-c3cc(OC)ccc3OC)no2)nnc1-c1ccc(Cl)cc1	none (no result: WRN inhibitor, PI5P4Ka inh)
O=C(O)c1cccc(N2C(=O)c3ccc4c5c(ccc(c35)C2=O)C(=O)N(c2cccc(C(=O)O)c2)C4=O)c1	POLH inh inconclusive, Pol iota inh inconclusive, Pol beta inh inconclusive
CCC1CCCCN1C(=O)Cn1c(=O)n(-c2ccc(Cl)c(Cl)c2)c(=O)c2c(C)c(C(=O)N(C)C)sc21 (centres undefined)	none (no result: WRN inhibitor, PI5P4Ka inh)
O=[N+]([O-])c1cccc(C=Nc2cccc3ccccc23)c1O	PI5P4Ka inh inconclusive
CCOc1ccc(OCC(=O)Nc2ccc(S(=O)(=O)Nc3cc(C)nc(C)n3)cc2)cc1	POLH inh inconclusive, Pol iota inh inconclusive
COc1cc(/C=C2/SC(=S)N(c3c(C)n(C)n(-c4ccccc4)c3=O)C2=O)ccc1O	POLH inh inconclusive, Pol iota inh 28µM, Pol beta inh 28µM, WRN inhibitor inconclusive
CC1(C)OC(=O)C2(Cc3ccccc3N3CCCC32)C(=O)O1 (centres undefined)	POLK inh inconclusive, Pol iota inh 79.4µM (no result: POLH inh, Pol beta inh, WRN inhibitor, PI5P4Ka inh)
Cc1cccnc1NC(=O)CNC(=O)c1sc2ccccc2c1Cl	none (no result: Pol beta inh)
CCOC(=O)N1CCC(NC(=O)c2cccc3c2C(=O)N(c2ccc(OC)cc2)C3)CC1	POLK inh 50.1µM, POLH inh 17.8µM, Pol iota inh inconclusive, Pol beta inh 10µM, PI5P4Ka inh inconclusive
Cc1ccc(C)c(N2C(=O)N(C)c3ccccc3S2(=O)=O)c1	none (no result: WRN inhibitor, PI5P4Ka inh)
CSc1nc(N(CCO)CCO)c2sc3nc(-c4ccco4)c4c(c3c2n1)CCC4	POLK inh 10µM, POLH inh 1.1µM, Pol iota inh 1.8µM, Pol beta inh 1.8µM, WRN inhibitor 13µM, PI5P4Ka inh -89
CCCCCCc1ccc(C(=O)CCN(C)C)cc1	none (no result: POLH inh, Pol beta inh, WRN inhibitor, PI5P4Ka inh)
COc1ccc(/C=C2\SC(=S)N(CCCC(=O)Nc3ccccc3C(=O)O)C2=O)cc1OC	POLH inh 89µM, Pol iota inh inconclusive, PI5P4Ka inh -64
N#C/C(=C\c1ccc2c(c1)OCO2)C(N)=S	Pol iota inh inconclusive
Cc1cccc(NC(=O)c2cc(-c3ccc(C)c(C)c3O)n[nH]2)c1	Pol iota inh 79.4µM
COc1ccc(C)cc1NC(=O)CSc1ccc(-c2ccco2)nn1	POLK inh inconclusive, POLH inh inconclusive, Pol iota inh 31.6µM, PI5P4Ka inh inconclusive
O=C(/C=C/c1ccc(N2CCC(c3ccccc3)=N2)cc1)c1ccccc1	Pol iota inh inconclusive, WRN inhibitor 50µM
COc1cccc(OCc2nnc(SCC(=O)NCc3ccco3)n2CCc2ccccc2)c1	POLK inh inconclusive, POLH inh 14µM, Pol iota inh inconclusive, Pol beta inh 22µM, PI5P4Ka inh inconclusive
